For six molecules, growth results are on record in PubChem BioAssay (NCI).

The panel holds about 83,000 compounds, 20% with a hit somewhere; the sample as a whole holds those more often.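 96-well plates, one dose, 48 hours. Percent growth reported; active if below 10.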 Values without a mark were called inactive. The source made the active and inactive calls.

The test system of the assay is HL-60(TB) leukemia. The assay is described as follows: NCI-60 one-dose screen, 48 h (100 = growth as untreated, 0 = no growth, -100 = all killed). The note with it: 10 µM unless noted.
In the case of `C[C@@H]1[C@H]2C[C@@H](C[C@H]1NCc1nc3ccccc3n1C1CCCCCC1)C2(C)C`, the growth was 15%.

For the molecule `COc1cc(/C=C/C(=O)c2cc(OC)c(OC)c(OC)c2)ccc1Oc1nc(Nc2ccc(F)cc2)nc(N(C)C)n1`, the growth is -7.15% (active).

In the case of `O=C1Nc2ccc(Cl)cc2/C1=C/c1ccc(OCc2ccccn2)cc1`, the growth was 85%.

Take `CCN1C(=O)N(CC)C2NNC(Sc3c(C(=O)O)c4ccccc4n(C4CCCC4)c3=O)=NC21` (stereo unspecified): the growth was -9.96% (active).

In the case of `O=C1CCCc2cc(OCC(=O)N3CCCCC3)ccc2N1`, the growth was 91.9%.

For `O=C(O)Cn1c(O)c(/C=C2/C=c3cc4c(cc3=NC2=O)OCCO4)sc1=S`, the growth is 100%.
